Screens as filed in PubChem.
Most compounds without a hit are left out; they make up all but 12% or so of the library.
HP1b chromo inh – HTS for Inhibitors of HP1-beta Chromodomain Interactions with Methylated Histone Tails. Potency, µM (highest dose often 114 µM), for inactives: at the top dose activity change, negative = inhibition, hits mostly inhibitors. AlphaScreen HP1-beta / biotin-H3K9me3 peptide binding. Chromobox protein homolog 1 (Homo sapiens), P83916. 390,000 compounds, 0.56% hits; note: potency is the fitted concentration of half-maximal effect; nearly all actives have a fitted effect of over 70% in size
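Compound inhibition of the preformed complex between 50 nM HP1-beta and 50 nM biotinylated H3K9me3 peptide was read by AlphaScreen. Buffer was PBS pH 7.4 with 0.01% Tween-20. Incubations ran 30 min at room temperature, with 10 ug/mL donor/acceptor beads.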
PLK1 PBD inh – qHTS for Inhibitors of PLK1-PDB (polo-like kinase 1 - polo-box domain): Primary Screen; Serine/threonine-protein kinase PLK1 (Homo sapiens), P53350; Plk1 PBD binding of FITC phosphopeptide, fluorescence polarization; Potency, µM, for the others: max response, negative = inhibition, actives largely listed as inhibitors; 360,000 compounds, 2.8% hits; note: potency is the fitted concentration of half-maximal effect; series mostly up to about 57 µM; % is set by controls: 0 for no effect and ±100 for the full control effect; nearly all actives have a fitted effect of over 65% in size
JMJD2A Tudor inh – qHTS Assay for Inhibitors of JMJD2A-Tudor Domain | Lysine-specific demethylase 4A (Homo sapiens), O75164 | AlphaScreen JMJD2A-Tudor / H3K4me3 peptide binding | Potency, µM (doses to about 114 µM), without a hit: at the top dose activity change, negative = inhibition, hits mostly inhibitors | 390,000 compounds, 4.4% hits; note: potency is the fitted concentration of half-maximal effect; % is set by controls: 0 for no effect and ±100 for the full control effect; nearly all actives have a fitted effect of over 50% in size
PI5P4K alpha inh – qHTS for Inhibitors of phosphatidylinositol 5-phosphate 4-kinase (PI5P4K). Phosphatidylinositol 5-phosphate 4-kinase type-2 alpha (Homo sapiens), P48426. PI5P4Kalpha enzyme, ADP-Glo luminescence, 60 min; hits give low values. max response, %. 330,000 compounds, 1.2% hits; active = max response of -50% or lower; inconclusive = between -30% and -50%; inactive = -30% or higher; note: value at the top dose of about 77 µM; % is set by controls: 0 for no effect and ±100 for the full control effect
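Controls without substrate or without enzyme flank wells where PI5P4Kalpha converts substrate using 5 microM ATP (final). Incubation lasts 60 minutes at room temperature; ADP formed is read by ADP-Glo luminescence.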
G9a inh – qHTS Assay for Inhibitors of Histone Lysine Methyltransferase G9a; G9a H3K9 monomethylation, AlphaScreen, 2 h; Potency, µM (doses to about 102 µM), inactives show at the top dose activity, negative = inhibition, actives largely listed as inhibitors; 350,000 compounds, 8.8% hits; AID 504332, 2011; note: potency is the fitted concentration of half-maximal effect; % is set by controls: 0 for no effect and ±100 for the full control effect; nearly all actives have a fitted effect of over 75% in size
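AlphaScreen detection with an anti-monomethyl H3K9 antibody quantified product after a 2 h room-temperature reaction containing 500 nM biotinylated H3K9 peptide, 20 µM SAM and 20 nM enzyme, which had been preincubated 15 min with compound.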
BAZ2B inh – qHTS Assay for Inhibitors of BAZ2B; Bromodomain adjacent to zinc finger domain protein 2B (Homo sapiens), Q9UIF8; AlphaScreen BAZ2B-H3K14Ac peptide displacement; Potency, µM (highest dose often 114 µM), inactives show at the highest dose activity change, negative = inhibition, actives largely listed as inhibitors; 360,000 compounds, 4.4% hits; note: potency is the fitted concentration of half-maximal effect; % is set by controls: 0 for no effect and ±100 for the full control effect; nearly all actives have a fitted effect of over 60% in size
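AlphaScreen displacement: compounds (up to 110uM) incubated 30 min at room temperature with a preformed 50 nM BAZ2B/50 nM biotinylated H3K14Ac peptide complex in PBS pH 7.4 with Tween-20. Donor and acceptor beads at 10 ug/mL final added, 20 min light-protected before reading.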
Starred values were filed as active, the others as inactive; ? = inconclusive; nt = no result given; [ ] = dose if it differs, or a comment. Unless noted, calls come from the whole dose curve; as a rule, active = well fitted curve in the direction sought with a large enough effect; inconclusive = small, poorly fitted or top-dose-only effect, or another doubt; inactive = no such curve, though single readings can be large; an effect the other way counts as inactive or inconclusive.

SMILES	HP1b chromo inh	PLK1 PBD inh	JMJD2A Tudor inh	PI5P4K alpha inh	G9a inh	BAZ2B inh
O=C(CSc1nc(-c2ccccc2)nn1C(=O)c1ccccc1)Nc1cccc([N+](=O)[O-])c1	-1%	?	?	nt	nt	56µM*
NS(=O)(=O)c1ccc(NC(=S)NCc2ccccc2)cc1	?	12µM*	-22%	-19	11µM*	0%
O=c1[nH]c(-c2ccccc2)c(-c2ccccc2)nc1[N+](=O)[O-]	3%	-3%	-14%	1	50µM*	0%
COc1ccc(NC(=O)c2ccc(COc3ccccc3)o2)cc1	?	11µM*	?	-26	-4%[59 µM]	-28%
Brc1cccc(OCCCCn2cncn2)c1	?	-11%	25µM*	-5	25µM*	50µM*
COCCN(C(=O)c1cc2c(s1)CCC2)c1c(N)n(CC(C)C)c(=O)[nH]c1=O	20%	-26%	?	?	-45%[12.7 µM]	56µM*
CC(C)NC(=O)c1n[nH]c(=O)c2ccccc12	48%	-7%	-13%	1	-4%	4%
Cc1cc(-n2c(C)cc(C(=O)COc3cccnc3[N+](=O)[O-])c2C)no1	-12%	-7%	-23%	0	40µM*	?
Cc1cccc(C)c1-n1ncc(C(=O)Nc2ccc3c(c2)OCO3)c1C1CCN(C(=O)OC(C)(C)C)CC1	-9%	nt	?	nt	?	-37%[57.1 µM]
O=C(Nc1ccccc1)c1cccc(N2C(=O)CCC2=O)c1	40%	-2%	-9%	-8	?	10%
C=CC[n+]1c(C)csc1Nc1cccc(Br)c1	?	2%	?	27	32µM*	nt
N#CCOC(=O)c1sccc1-n1cccc1	5%	-1%	-8%	-6	5%[59 µM]	-6%
CN(C(=O)COC(=O)C1c2ccccc2Oc2ccccc21)C1CCS(=O)(=O)C1 (stereo not drawn)	40%	-10%	-23%[11.4 µM]	6	-7%[59 µM]	nt
O=C(O)/C=C/C(=O)Nc1ccc(Cl)c(C(=O)O)c1	33%	6%	-15%	-21	?	?
COC(=O)c1ccc(NCc2c(O)ccc(O)c2Br)cc1Cl	10µM*	?	3.5µM*	-26	nt	nt
COC(=O)c1ccc(NS(=O)(=O)c2ccccc2)o1	8%	-10%	-27%	6	40µM*	-31%
COc1ccc(OC)c(Nc2nc3ccccc3n3c(C)nnc23)c1	26%	nt	2%	nt	14%[59 µM]	-1%
O=C(Nc1ccccc1N1CCCC1)c1ccc(N2CCCC2=O)cc1	8%	-3%	-23%	-1	35µM*	-24%
COCCn1c(=O)c(-c2cc(F)cc(F)c2)nc2cnc(OC)nc21	nt	nt	nt	nt	-2%[12.7 µM]	nt
NS(=O)(=O)c1ccc(NC(=O)COC(=O)c2cnc(Cl)c(Cl)c2)cc1	5%	-7%	-10%	-8	nt	3%
O=C(O)c1ccc(Nc2nc(-c3cccnc3)cs2)cc1	10%	-10%	-7%	1	?	1%
S=C(NCCCN(Cc1ccc(Cl)cc1)c1ccc(-c2ccccc2)cn1)NCCCN(Cc1ccc(Cl)cc1)c1ccc(-c2ccccc2)cn1	-7%	nt	?	nt	nt	nt
Cc1cc(C)cc(-n2cc(C(=O)O)c(=O)cc2C)c1	8%	2%	-6%	0	28µM*	79µM*
Cc1cc(C)c(C)c(S(=O)(=O)N2CCN(S(=O)(=O)c3ccc4c(c3)OCCO4)CC2)c1C	nt	nt	-32%	nt	nt	nt
CCN(CC)C(=O)c1ccc(S(=O)(=O)NCc2cccnc2)cc1	13%	2%	-16%	nt	79µM*	-1%
SMILES	HP1b chromo inh	PLK1 PBD inh	JMJD2A Tudor inh	PI5P4K alpha inh	G9a inh	BAZ2B inh
CCNC(=S)N1CCN(CC)CC1	?	-21%	3.2µM*	1	25µM*	56µM*
Cc1cc(C)n(CC(=O)N2CCCC(N3CCN(Cc4ccc5c(c4)OCO5)CC3)C2)n1 (stereo not drawn)	8%	-4%	-15%	1	79µM*	-3%
COc1cc(/C=C2/C(=O)NN(c3ccc(Cl)cc3)C2=O)cc(Br)c1O	?	?	40µM*	?	nt	45µM*
CCOc1ccc(N2CC(NC(=O)c3cc4ccccc4o3)CC2=O)cc1 (stereo not drawn)	53%	nt	-10%	nt	2%[59 µM]	-10%
CC1(C)CC(CC(=O)NNc2nc(-c3ccccc3)cs2)C(=O)O1 (stereo not drawn)	?	27µM*	?	-11	-4%[59 µM]	-2%
Nc1ccc(S(=O)(=O)NC2=NCCCCC2)cc1	28%	-8%	-8%	-9	nt	-2%
CCOC(=O)c1[nH]cnc1C(=O)NC(C)C	-8%	3%	35µM*	-4	?	-37%
CCN(CC)c1ccc(/C=N/NC(=S)NC)c(O)c1	?	-18%	45µM*	4	?	40µM*
CCOc1ccc(Nc2c(S(=O)(=O)c3ccc(Cl)cc3)cnc3ccc(OC)cc23)cc1	-3%	nt	-22%	nt	-33%[59 µM]	-29%
CCCN1CCC(NC(=S)Nc2ccc(OC)c(OC)c2)CC1	56%	-8%	-8%	-1	50µM*	-11%
Cc1ccc(C2=NOC(=O)/C2=C\c2ccc(C)o2)cc1	28µM*	0.75µM*	35µM*	-19	nt	11µM*
CCC(=O)c1cn(CC(=O)Nc2ccc(C)cc2)c2ccccc12	26%	-1%	-15%	4	36%	4%
CCc1noc(-c2ccc(NCc3ccccc3)c([N+](=O)[O-])c2)n1	23%	nt	-12%	nt	-20%[59 µM]	-6%
CCc1ccc2c(c1)c(=O)c(C(=O)c1ccccc1)cn2CC(=O)Nc1ccc(C)c(Cl)c1	8%	nt	?	nt	-7%[59 µM]	-12%
Brc1ccccc1C1CC(c2ccccc2)=Nc2ccccc2N1 (stereo not drawn)	-24%	6%	40µM*	7	?	?
CCNC(=S)N=Nc1c(O)n(Cc2ccc(Cl)cc2)c2ccccc12	?	-15%	?	0	?	?
O=C(O)c1cccc(-n2cccc2/C=C/[N+](=O)[O-])c1	20µM*	6.7µM*	22µM*	-88*	10µM*	32µM*
CCCC(=O)Nc1ccc(-c2csc(NNC(C)=O)n2)cc1	38%	?	-18%	3	35µM*	1%
